# Measured values reported in PubChem BioAssay (NCATS).
# Results filed as inconclusive are left out. A call without a number means that no potency is given here. Active and inactive are the calls of the source. Calls follow the shape of the dose curve; as a rule, active = well fitted cell-killing curve with a large enough effect; inconclusive = small, poorly fitted or top-dose-only effect, or effect the other way; inactive = no such curve, though single readings can be large or run the other way.
# Assay: Quantitative High-Throughput drug screen in 47 multiple myeloma cell lines against the NCATS MIPE library collection: ARP1_JJKsccF8 cell viability assay (AID 1918928; also: nearly all actives have a fitted effect of over 40% in size)
# Settings: ARP1 myeloma cells viability, CellTiter-Glo ATP, 48 h; series mostly up to 45.8 µM
# Description: PI: Beverly A. Mock Ph.D.
# Laboratory of Cancer Biology and Genetics,
# Center for Cancer Research, National Cancer Institute,
# National Institute of Health, Bethesda, Maryland
# Drug resistance and disease progression are common in multiple myeloma (MM) patients, underscoring the need for new therapeutic combinations. […] We hypothesized that effective combinations would reduce MYC expression and enhance p16 activity. […] These preclinical data identify potentially useful drug combinations for evaluation in drug-resistant MM and reveal potential mechanisms of combined drug sensitivity.
# Described herein is the primary MIPE qHTS used to cherrypick compounds. Validated compounds were then further tested for potential synergistic activiy.
# [1] Peat TJ, Gaikwad SM, Dubois W, Gyabaah-Kessie N, Zhang S, Gorjifard S, Phyo Z, Andres M, Hughitt VK, Simpson RM, Miller MA, Girvin AT, Taylor A, Williams D, D'Antonio N, Zhang Y, Rajagopalan A, Flietner E, Wilson K, Zhang X, Shinn P, Klumpp-Thomas C, McKnight C, Itkin Z, Chen L, Kazandijian D, Zhang J, Michalowski AM, Simmons JK, Keats J, Thomas CJ, Mock BA. Drug combinations identified by high-throughput screening promote cell cycle transition and upregulate Smad pathways in myeloma. Cancer Lett. 2023 Aug 1;568:216284. doi: 10.1016/j.canlet.2023.216284. Epub 2023 Jun 24. PMID: 37356470; PMCID: PMC10408729.
# SEQUENCE No. (e.g., 1, 2, 3, etc.); […] (e.g., Cells, Incubation, Reagent, etc.); VALUE and DESCRIPTION.
# 1; Cells; 5 uL; white, solid bottom 1536-well Greiner assay plate.
# 2; Compounds; 23 nL; Kalypsis pin tool (Wako USA) equipped with a 1536-well pin head to transfer to the assay plates.
# 3; Incubation; 48 hours; 37C incubation.
# 4; Reagent;5uL; CellTiter Glo (Promega).
# 5; Detector; 425V; Luminescence; Viewlux PerkinElmer.
# NOTES (numbers refer to Sequence numbers above)
# 1. The cell-based screening methods employed in this study were like those previously published. Briefly, the corresponding myeloma cell lines were screened in 1,536-well plates with 500 cells, 5-uL per well for inhibition of cell viability (assessed by measuring ATP levels with CellTiterGlo).
# 2. NCATS MIPE 4.0 library of approved and investigational drugs were added using the Kalypsis pin tool. Wells treated with DMSO only for 100% viability and media only cells for 0% viability were used as controls.
# 3. The assay plates were covered and incubated for 48 hours in a 37C, 5% CO2 incubator with controlled humidity.
# 4. After 48 hours, CellTilter-GloTM luminescent substrate mix (Promega) reagent was added to the assay plate and plates we incubated for 5 min at room temperature.
# 5. Signal was measured as median relative luminescence units on a ViewLux (PerkinElmer) multiplate reader.
# [1] Heske CM, Davis MI, Baumgart JT, Wilson K, Gormally MV, Chen L, Zhang X, Ceribelli M, Duveau DY, Guha R, Ferrer M, Arnaldez FI, Ji J, Tran HL, Zhang Y, Mendoza A, Helman LJ, Thomas CJ. Matrix Screen Identifies Synergistic Combination of PARP Inhibitors and Nicotinamide Phosphoribosyltransferase (NAMPT) Inhibitors in Ewing Sarcoma. Clin Cancer Res. 2017 Dec 1;23(23):7301-7311. doi: 10.1158/1078-0432.CCR-17-1121. Epub 2017 Sep 12. PMID: 28899971; PMCID: PMC6636827.
# Potency is read from the fitted curve at half-maximal effect.
row,SMILES,Potency
1,NC[C@H](O)c1ccc(O)c(O)c1,inactive
2,CCOC(=O)N1CCC(=C2c3ccc(Cl)cc3CCc3cccnc32)CC1,20.9 µM (active)
3,Nc1nc2[nH]cc(CCc3ccc(C(=O)N[C@@H](CCC(=O)O)C(=O)O)cc3)c2c(=O)[nH]1,0.418 µM (active)
4,OCCn1cc(-c2cnc3nnn(Cc4ccc5ncccc5c4)c3n2)cn1,inactive
5,Oc1cccc(-c2nc(N3CCOCC3)c3oc4ncccc4c3n2)c1,0.0241 µM (active)
6,OC(CCN1CCCCC1)(c1ccccc1)C1CC2C=CC1C2 (stereo not given),inactive
7,CCCCNc1cc(C(=O)O)cc(S(N)(=O)=O)c1Oc1ccccc1,inactive
8,CNC(=O)c1ccc(N2C(=S)N(c3ccc(C#N)c(C(F)(F)F)c3)C(=O)C2(C)C)cc1F,inactive
9,Cc1c(CN2CCN(C(=O)C(C)C)CC2)sc2c(N3CCOCC3)nc(-c3cnc(N)nc3)nc12,0.0235 µM (active)
10,O=C(O)[C@@H](c1ccc(OCc2ccc3ccccc3n2)cc1)C1CCCC1,inactive
11,Nc1ccc(S(=O)(=O)Nc2ccnn2-c2ccccc2)cc1,inactive
12,Cc1n[nH]c(C)c1Cc1sc2c(c1C(=O)N1C[C@H](O)CO1)c(=O)n(C)c(=O)n2CC(C)C,inactive
13,CCOC(=O)C1=C[C@]2(CC)CCCN3CCc4c(n1c1ccccc41)[C@@H]32,20.9 µM (active)
14,CCCc1nc2c(C)cc(-c3nc4ccccc4n3C)cc2n1Cc1ccc(-c2ccccc2C(=O)O)cc1,inactive
15,CCN(c1ccccc1)c1cc(NC)[n+](C)c(C)n1,23.5 µM (active)
16,CCCC(CCC)C(=O)O,inactive
17,NC(=O)c1ccc(-c2nc(-c3ccc4c(c3)OCCO4)c(-c3ccccn3)[nH]2)cc1,4.18 µM (active)
18,COc1cc2nccc(Oc3ccc(NC(=O)NC4CC4)c(Cl)c3)c2cc1C(N)=O,14.8 µM (active)
19,Nc1nc2c(ncn2COCCO)c(=O)[nH]1,inactive
20,CC[C@H](Nc1ncnc2nc[nH]c12)c1nc2cccc(F)c2c(=O)n1-c1ccccc1,20.9 µM (active)

row,SMILES,Potency
1,NC(N)=NC(=O)c1nc(Cl)c(N)nc1N,inactive
2,Cc1cc2c(C(C)C)c(O)c(O)c(C=O)c2c(O)c1-c1c(C)cc2c(C(C)C)c(O)c(O)c(C=O)c2c1O,10.5 µM (active)
3,COc1ccc(-c2ccc3c(N4CCOCC4)nc(N4C[C@@H](C)O[C@@H](C)C4)nc3n2)cc1CO,0.264 µM (active)
4,CC1(C)Cc2c(-c3ccccc3)c(-c3ccc(Cl)cc3)c(CC(=O)O)n2C1,23.5 µM (active)
5,COc1ccc(C2=N[C@H](c3ccc(Cl)cc3)[C@H](c3ccc(Cl)cc3)N2C(=O)N2CCNC(=O)C2)c(OC(C)C)c1,16.6 µM (active)
6,Cc1cc(SCc2sc(-c3ccc(C(F)(F)F)cc3)nc2C)ccc1OCC(=O)O,inactive
7,CCCn1c(=O)c2[nH]c(C34CC5CC3C[C@@H](C5)C4)nc2n(CCC)c1=O,9.35 µM (active)
8,NC(=O)C1CCCc2c1[nH]c1ccc(Cl)cc21 (stereo not given),inactive
9,O=C(O)CCc1ccc(NCc2cccc(Oc3ccccc3)c2)cc1,inactive
10,CCOc1ccc(Cc2cc([C@@H]3O[C@H](CO)[C@@H](O)[C@H](O)[C@@H]3O)ccc2Cl)cc1,inactive
11,O=C(C=Cc1ccc(/C=C/C(=O)Nc2ccc(C3=NCCN3)cc2)cc1)Nc1ccc(C2=NCCN2)cc1,inactive
12,COc1nc(-c2ccc3c(c2)OCO3)n(-c2ccc(NC(=O)CSc3ccccc3)cc2)n1,inactive
13,O=c1n(CCCN2CCN(c3cccc(Cl)c3)CC2)nc2ccccn12,inactive
14,NC(=O)c1cnccn1,inactive
15,Cc1ccc(N(CC2=NCCN2)c2cccc(O)c2)cc1,29.6 µM (active)
16,N#CC[C@H](C1CCCC1)n1cc(-c2ncnc3[nH]ccc23)cn1,inactive
17,CC(=O)Oc1ccccc1C(=O)O,inactive
18,O=C1[C@H](Cc2ccc(O)cc2)N2C(=O)CCN(C(=O)NCc3ccccc3)[C@H]2CN1Cc1cccc2ccccc12,4.18 µM (active)
19,CC(C)OC(=O)C1=CN(C(=O)c2ccc(F)c(F)c2)CC(C)(C)c2c1[nH]c1ccccc21,inactive
20,CC(=O)NC(C)c1ccc(Oc2ccc(OC(C)C)cc2)cc1 (stereo not given),16.6 µM (active)
